# Screens as filed in PubChem BioAssay.
# Sampled rows, rich in hits. Any-hit rate of the full collection: about 19%.
# IL1B secr inh = blocks inflammasome-driven IL-1 beta release | THP-1 LPS/ATP IL-1B secretion, AlphaLISA, 16 h; hits give low values | activity change, % at 57.5 µM | actives 4.7% (n = 360,000) | AID 743279; in the data active = activity change below about -50%; inconclusive = mostly about -30% to -49%
#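 Secreted IL-1B measured by AlphaLISA bead assay after 16 h compound exposure of THP-1 cells; compounds (final up to 57.5 uM) added 1 h before LPS (250 ng/mL) and ATP (1.25 mM) stimulation; lower signal means less secretion.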
# HT1080 IDH1KD tx = toxicity to HT-1080 IDH1 knockdown cells (counter line); HT-1080 IDH1 knockdown viability, ATP luminescence, 48 h; Potency, µM (top dose mostly 46.1 µM), usual class: cytotoxic; actives 2% (n = 360,000)
#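 Assay cells: HT-1080 with IDH1 knockdown, 750 per well, RPMI/5% FBS. Exposure: 48 h at 37 °C following 2 h pre-incubation. Read: CellTiter-Glo luminescence; fitted concentration-response, curve class assigned.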
# DT40 TDP1 no CPT = qHTS for Inhibitors of human tyrosyl-DNA phosphodiesterase 1 (TDP1): qHTS in cells in absence of CPT; actives 15% (n = 420,000); DT40 Tdp1-/- hTDP1 cells, no CPT, ATP luminescence, 48 h; AID 686978, 2013; Potency, µM (doses to about 46.2 µM), usual class: inhibitors; note: nearly all actives have a fitted effect of over 55% in size
#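 Seeded 400 DT40-hTDP1 cells/well (vehicle DMSO, no 20 nM CPT); pinned compounds; ≥48 hr at 37 °C; CellTiter-Glo luminescence as viability measure.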
# HT1080-NT tox = kills 2HG-producing HT-1080-NT fibrosarcoma cells; HT-1080-NT fibrosarcoma viability, CellTiter-Glo ATP luminescence, 48 h; Potency, µM (doses to about 46.1 µM), most hits filed as cytotoxic; actives 1.6% (n = 360,000);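 note: NT is the 2HG producing partner of a matched IDH1 knockdown line; nearly all actives have a fitted effect of over 55% in size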
#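 Read-out is CellTiter-Glo luminescence after 10 minutes at room temperature, following 48 hours' compound treatment of HT-1080-NT cells (750 cells/well, RPMI, 5% FBS, 37 degrees C).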
# TDP1 cell CPT = growth inhibition of DT40 Tdp1-/-;hTDP1 cells with camptothecin (screen for TDP1 inhibitors); AID 686979; chicken DT40 Tdp1-/-;hTDP1 cells + 20 nM CPT, ATP luminescence, 48 h; Potency, µM (titrated, usually from 46.2 µM), usual class: inhibitors; actives 12% (n = 420,000); note: nearly all actives have a fitted effect of over 55% in size
#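 Chicken DT40 Tdp1-/- cells stably complemented with human TDP1 were seeded at 400 cells/well in medium containing 20 nM camptothecin, exposed to pin-transferred compounds, and grown at 37 °C for at least 48 hr. Viability was read as ATP luminescence.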
# A number is an active result; n = inactive; u = inconclusive; x = no result given; [ ] = another dose, or the depositor's remark. Unless noted, calls come from the whole dose curve; as a rule, active = well fitted curve in the direction sought with a large enough effect; inconclusive = small, poorly fitted or top-dose-only effect, or another doubt; inactive = no such curve, though single readings can be large; an effect the other way counts as inactive or inconclusive.
SMILES,IL1B secr inh,HT1080 IDH1KD tx,DT40 TDP1 no CPT,HT1080-NT tox,TDP1 cell CPT
CCOC(=O)C1=C(C)Nc2[nH]c(=O)[nH]c(=O)c2C1c1cccs1 (stereo not drawn),n,n,n,n,n
O=C(COC(=O)c1ccccc1OC(F)F)Nc1ccc2[nH]c(=O)[nH]c2c1,n,n,n,n,n
Cc1ccc(-n2ncc(C(=O)N3CCN(c4cc(Cl)ccc4C)CC3)c2C2CCN(C(=O)OC(C)(C)C)CC2)cc1,x,x,n,x,u
COc1ccc(OC)c(CCNC(=O)CS(=O)(=O)Cc2nc(-c3ccccc3Cl)oc2C)c1,-52.5,n,u,n,u
COc1cc(/C=N/NC(=O)c2cc(-c3ccccc3)nc3ccccc23)cc(OC)c1O,n,n,u,n,u
CC(C)CNC(=O)C1(C)CCCN1Cc1ccc(OC(F)(F)F)cc1 (stereo not drawn),n,n,u,n,u
CC1=C(C(=O)N(C)C)CC(CC(=O)NC2CC2)C(=O)N1CCC1=CCCCC1 (stereo not drawn),n,n,n,n,n
CCCCc1nc2ccccc2c(NC(=O)CNC(C)(C)C)c1CCC,n,n,u,n,u
CCCSc1nnc(NC(=O)Nc2ccc(C)cc2)s1,n,n,u,n,u
COc1cc(OC)cc(-c2sc3ccc(OC)cc3c2-c2ccc(OCCN3CCCCC3)cc2)c1,n,n,u,u,u
CCCCCCCCN1C(=O)[C@H](CC(=O)NCCCCc2ccccc2)C[C@@]2(C(=O)OC)CC(C)(C)CC=C12,n,u,21µM,n,16µM
COc1ccc(N2CCN(c3ncnc4onc(C)c34)CC2)cc1,x,x,16µM,x,21µM
Cc1ccc(-c2nnn(CC(=O)Nc3ccccc3-c3ccccc3)n2)c(-n2cnnn2)c1,n,n,u,n,u
COc1ccc(-c2nc(-c3ccc(O)cc3O)cs2)cc1OC,-67,u,u,u,u
CCC(Oc1ccc(F)cc1)C(=O)Nc1nc2c(s1)CCCC2 (stereo not drawn),x,x,16µM,x,u
CCN(CC)c1ccc(/C=N/NC(=S)NCc2ccccc2)cc1,n,n,16µM,n,u
COc1ccc(N/C(N)=N/c2nc(CSc3ccc(Cl)cc3)cc(=O)[nH]2)cc1,n,n,u,n,u
Cc1ccccc1NC(=S)NC(NC(=O)c1ccco1)C(Cl)(Cl)Cl (stereo not drawn),u,n,n,n,n
CC(C)CC(NC(=O)OC(C)(C)C)c1cn([C@@H](Cc2cc3ccccc3[nH]2)C(=O)N2CCN(C(=O)OC(C)(C)C)CC2)nn1 (stereo partly drawn),u,n,18.4µM,n,18.4µM
O=C(C=Cc1ccco1)c1ccc2ccccc2c1,-65,u,u,n,u
Cc1cccc(OCC(=O)N(Cc2ccco2)c2c(N)n(Cc3ccccc3)c(=O)[nH]c2=O)c1,n,n,n,n[9.24 µM],n
CCCCCCCCCCOC(=O)Cn1c(COc2ccccc2)[n+](C)c2ccccc21,n,n,2.6µM,n,5.8µM
Cc1ccc(-c2nnn(CC(=O)N(CC(=O)NC3CCCCC3)c3ccc(F)c(Cl)c3)n2)o1,n,18.4µM,20.6µM,u,13µM
Clc1ccc(C=NNc2ccccn2)c(Cl)c1,n,u,n,n,n
COc1cccc(NS(=O)(=O)c2ccc3[nH]c4c(c3c2)CCCCCC4)c1,x,x,21µM,x,16µM
SMILES,IL1B secr inh,HT1080 IDH1KD tx,DT40 TDP1 no CPT,HT1080-NT tox,TDP1 cell CPT
COc1ccc(-c2nc3cnc(N4CCN(C)CC4)nc3n(Cc3ccc(F)cc3)c2=O)cc1,x,x,n,x,u
CCC(C)C(=O)Nc1nc(C)c(-c2csc(Nc3cc(Cl)ccc3OC)n2)s1 (stereo not drawn),n,n,10µM,n,15µM
CCCCN(C)CCNC(=O)CCn1nc(-c2ccc(Cl)cc2)ccc1=O,n,n,n,n,n
O=C(NCc1ccc(F)cc1)c1cc(C2CCCN(C(=O)c3ccc4ccccc4c3)C2)on1 (stereo not drawn),n,n,16.4µM,n,16.4µM
O=S(=O)(c1ccc(F)cc1F)N1CCN(c2nc(-c3cccs3)nc3ccccc23)CC1,x,n,u,n,u
CSc1ccc(NS(=O)(=O)c2ccc(-n3cnnn3)cc2)cc1,n,n,21µM,n,u
CCOC(=O)C1=C(CC)Nc2ccccc2N/C1=N\S(=O)(=O)c1cc(Br)ccc1Br,n,u,u,u,n
CCOC(=O)C1=C(COC(=O)CCCOc2ccccc2)NC(=O)NC1C (stereo not drawn),n,n,n,n,n
COc1cccc2sc(N(CCCN(C)C)C(=O)c3sc4ccccc4c3Cl)nc12,-67,n,18µM,n,u
Cn1ncc(Cl)c1C(=O)N1CCN(C23CC4CC(CC(C4)C2)C3)CC1,n,n,u,u,u
CCC(C)N1C(=O)C2C(C(=O)Nc3cccc(OC)c3)C3C=CC2(O3)C1C(=O)NC1CCCCC1C (stereo not drawn),n,n,n,n,n
Cc1c(C(=O)Nc2ccc(-n3c(C)nc4ccccc4c3=O)cc2)cccc1[N+](=O)[O-],x,x,7.3µM,x,13µM
COc1cccc(Nc2ncc3nc(-c4ccccc4)c(=O)n(Cc4cccs4)c3n2)c1,x,x,n,x,n
COc1ccc(CC(=O)Nc2cccc(/C(C)=N/NC(=O)C3(C)CC3(Br)Br)c2)cc1 (stereo not drawn),n,n,u,n,16.4µM
CC(C)N(Cc1nc(-c2ccc(Cl)cc2)no1)C(=O)CCCN1C(=O)c2ccccc2C1=O,n,n,n,n,u
CCCC[C@H](CC(=O)c1ccccc1)[C@@H](OC(C)=O)C(=O)Oc1c(C(C)C)cccc1C(C)C,n,n,u,n,13µM
CCOc1ccccc1C(=O)NN1C(=O)CCC1=O,n,n,18µM,n,u
Cc1[nH]n(-c2ccccc2)c(=O)c1/C=N/NC(=O)c1ccccc1F,n,u,5.2µM,u,6.5µM
COc1ccc(-c2csc(C(C)(O)c3ccc(F)c(F)c3)n2)cn1 (stereo not drawn),n,u,u,u,u
Cc1ccccc1CCN1CCCC(CN(C)CC(C)(C)C)C1 (stereo not drawn),n,n,u,n,n
O=C1COc2ccc(C(=O)c3ccccc3)cc2CN1,n,n,n,n,n
COc1ccc2[nH]c(=O)c(CN(Cc3cccs3)Cc3nnnn3Cc3ccccc3)cc2c1,n,u,u,n,u
